Data published in the supplement of paper PMC6763611.

The compounds below were run on Plasmodium falciparum NF54 (assay: growth inhibition relative to untreated control; higher = more inhibition). Conditions: 5 µM; MM + chorismate end-products (CM screening medium); 72 h.
In short: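 Ring-stage P. falciparum NF54 parasites at 1% hematocrit and 1% parasitemia were dispensed at 100 μL/well into dark 96-well half-area plates and given a single dose of test compound at 5 μM or 1 μM for 72 h at 37 °C. Incubation took place in minimal RPMI, either alone or supplemented with the chorismate end-products folate (2.2 μM), pABA (7.3 μM), pHBA (7.3 μM), tyrosine (111 μM), phenylalanine (90 μM) and tryptophan. Growth inhibition was determined with SYBR Green relative to untreated wells, using uninfected erythrocytes for background.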

SMILES	growth inhibition [%]
CCNC(=O)C(C)Nc1nc(-c2cccnc2)nc2sc(C)c(C)c12 (stereo not drawn)	16.8
CCC(C)NC(=O)c1ccc(NC(=O)C2(c3ccccc3)CCCC2)cc1 (stereo not drawn)	61.1
O=C(NCCc1ccccc1)c1cc(-c2cccnc2)cnc1NCC1CC1	59.2
Cc1ccc2cc(C3NC(=O)c4ccccc4N3)c(Cl)nc2c1 (stereo not drawn)	95.2
COc1ccc(-c2nc(-c3cccc(NC(=O)Cc4ccc(F)cc4)c3)no2)cc1OC	91.6
Brc1c(-c2ccc3c(c2)OCO3)nc2ncccn12	29.5
CNC(=O)C1Cc2ccccc2N1C(=O)Cc1ccc(F)cc1 (stereo not drawn)	< 0
CCCn1nnc(NC(=O)COc2ccc(C3CCCCC3)cc2)n1	< 0
Brc1cncc(-c2cc(NCCCn3ccnc3)nc(-c3ccccc3)n2)c1	91.2
COc1ccc(S(=O)(=O)Nc2ccc(CN3CCN(C(=O)c4cccc(C#N)c4)CC3)cc2)cc1	41.6
NCCC(O)C(=O)N[C@@H]1C[C@H](N)[C@@H](OC2O[C@H](CN)[C@@H](O)[C@H](O)[C@H]2O)[C@H](O)C1OC1O[C@H](CO)[C@@H](O)[C@H](N)[C@H]1O (stereo partly drawn)	< 0
CC(C)n1ncc2c(C(=O)NCC(c3cccs3)N3CCOCC3)cc(-c3ccccc3)nc21 (stereo not drawn)	42.4
CCCS(=O)(=O)N1CCC(CO)(Cc2ccccc2C(F)(F)F)CC1	99.7
C[C@]1(COc2ccc(N3CCC(Oc4ccc(OC(F)(F)F)cc4)CC3)cc2)Cn2cc([N+](=O)[O-])nc2O1	21.9
COc1cc(CN2CCC3(C=Cc4ccccc43)CC2)cc2c1OCO2	< 0
Cc1cc(NCC(C)C)c2[nH]nc(-c3ccccc3)c2n1	99.7
CC(C)C(Oc1cccc2ccccc12)C(=O)O (stereo not drawn)	< 0
CC(=O)NC[C@@H]1CN(c2ccc(N3CCOCC3)c(F)c2)C(=O)O1	< 0
O=C(NCCN1CCCC1)c1cc(NCCCCN2CCC(F)(F)CC2)nc2ccc(Cl)cc12	90.7

SMILES	growth inhibition [%]
Cc1ccc2[nH]c3c(NCCN(C)C)ncnc3c2c1	98.1
Cc1ccc2oc(-c3cc(NC(=O)Cc4ccccc4)ccc3Cl)nc2c1	26.4
CC(C)(C(=O)Nc1ccc(F)cc1)n1cc(-c2ccccc2F)cn1	5
COc1cncc(-c2cncc(N3CCN(c4ccncc4)CC3)n2)c1	97.4
O=C(Cn1ccnc1[N+](=O)[O-])NCc1ccccc1	0.641
CCc1nc2ccc(C(=O)NCc3ccc4c(c3)OCO4)cn2c1N(C)Cc1cccs1	< 0
CCCn1c(NC(=O)c2ccc3ccccc3n2)nc2ccccc21	86.1
COCC(C)NC(=O)CSc1ncnc2sc(-c3ccccc3)cc12 (stereo not drawn)	< 0
CNc1snc(C)c1C(=O)NCCOc1ccc(OC)cc1	42.9
CC(C)(C)OC(=O)N1CCN(c2cc(-c3ccc(Oc4ccccc4)cc3)n[nH]2)CC1	64.8
O=C(CN1CCOCC1)Nc1ccc2ncnc(Nc3ccc(OCc4cccc(F)c4)c(Cl)c3)c2c1	94.7
Cc1ccc(-c2nc(CN(Cc3ccccn3)C(C)C)cs2)o1	81.7
CC(C)(C)CN1C(=O)C(c2ccccc2)(c2ccccc2)N=C1N	57.1
CCC(Sc1nc2ccccc2o1)C(=O)Nc1nnc(C)s1 (stereo not drawn)	< 0
O=C(c1cc2ccccc2o1)N1CCN(Cc2ccc3c(c2)OCO3)CC1	< 0
Cc1cc(O)nc(-n2nc(C)cc2C)n1	< 0
COC(=O)c1ccc(F)cc1NS(=O)(=O)c1cccc(-c2cnn(Cc3ccccc3)c2)c1	9.57
Cc1nn2c(O)c3c(nc2c1-c1ccc(F)cc1)CCCC3	36.7
CC(C)C(NC(=O)Cc1cccc2ccccc12)C(=O)Nc1cccc(C#N)c1 (stereo not drawn)	79.3
